# Mm-Cpn inhibitor: blocks the Methanococcus maripaludis chaperonin Mm-Cpn. 330,000 compounds, 0.031% hits. purified Mm-Cpn ATPase, ADP Transcreener TR-FRET. Potency, µM (titrated, usually from 76.9 µM), without a hit: top-dose activity, negative = inhibition, actives largely listed as inhibitors; further: on the % scale 0 is the no-effect control and ±100 the full control effect; nearly all actives have a fitted effect of over 80% in size
#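 ATPase read-out: TR-FRET ADP immunoassay (anti-ADP Eu cryptate vs ADP-d2), ex 320 nm, em 590/665 nm; signal drops as ADP forms. Enzyme 25 nM, ATP 10 uM, 30 min at 37°C after 10 min compound preincubation.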
# TDP-43 yeast inh: inhibitors of TDP-43 toxicity in yeast; TDP-43 expressing yeast growth rescue, BacTiter-Glo, 24 h; Potency, µM (highest dose often 46.1 µM), for inactives: at the highest dose growth rescue (activation), actives largely listed as activators; 410,000 compounds, 1.8% hits; AID 652104; further: % of control where 0% means no effect; nearly all actives have a fitted effect of over 50% in size
#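 Yeast expressing TDP-43 (pregrown in raffinose, seeded at OD600=0.02 in galactose medium) exposed to compounds 24 hr at 30 deg C. Growth read by BacTiter-Glo luminescence; rescue of toxicity appears as increased signal.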
# Abeta rescue: A-beta toxicity reversal in yeast | yeast expressing A-beta42, growth rescue, OD600, 48 h; response scale: 0% DMSO, 100% iron-clioquinol control | Potency, µM (highest dose often 46.1 µM), actives largely listed as activators | 410,000 compounds, 0.063% hits | AID 1347071; further: nearly all actives have a fitted effect of over 55% in size
#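 Yeast A-beta toxicity model in growth medium with pinned compounds, 48 h at 30 C; growth read as absorbance at 600 nm. Normalized to FeCl3/clioquinol equimolar mix (positive) and DMSO (negative).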
# FUS suppressor: suppressors of FUS proteinopathy in yeast. S. cerevisiae FUS-expressing, growth rescue, OD600, 24 h. Potency, µM (titrated, usually from 76.6 µM), actives largely listed as activators. 390,000 compounds, 0.24% hits. AID 1347120;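 further: plate controls were DMSO vehicle for no effect and reference control for full effect; nearly all actives have a fitted effect of over 55% in size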
#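 Toxicity suppression screen in FUS-yeast. Cells induced with 2% galactose, starting OD 0.005, treated 24hr at 30C with compounds at multiple final concentrations; growth by OD600.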
# ClpP mod: qHTS Assay for Activators of ClpP; ATP-dependent Clp protease proteolytic subunit (Bacillus subtilis (strain 168)), P80244; purified B. subtilis ClpP, FRET peptide cleavage, 20 min; Potency, µM (titrated, usually from 57.5 µM), for inactives: at the top dose activity change, negative = active; 340,000 compounds, 1.9% hits; active means well fitted falling curve with a large enough effect; inconclusive means small, poorly fitted or top-dose-only effect; inactive means no such curve, though single readings can be large or run the other way; further: the source files actives as falling curves though it sought activators and does not explain the sign; nearly all actives have a fitted effect of over 65% in size
# Target sequence (P80244 whole entry, looked up): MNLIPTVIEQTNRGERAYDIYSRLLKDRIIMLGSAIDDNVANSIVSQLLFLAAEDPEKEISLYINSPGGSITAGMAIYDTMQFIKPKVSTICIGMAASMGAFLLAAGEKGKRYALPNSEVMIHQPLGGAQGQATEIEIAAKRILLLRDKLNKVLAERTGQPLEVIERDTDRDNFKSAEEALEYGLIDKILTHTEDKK
#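 Buffer: 100 mM Tris/HCl pH8, 100 mM KCl, 0.05% low protease BSA, 2.5% glycerol, 0.01% Tween-20. ClpP 10 microg/mL final; 20 min RT; delta FRET normalized to ADEP and DMSO controls.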
# aSyn rescue: inhibitors of alpha-synuclein toxicity in yeast; Yeast expressing alpha-synuclein, growth rescue, BacTiter-Glo, 24 h; Potency, µM (doses to about 46.1 µM), for inactives: top-dose growth rescue (activation), most hits filed as activators; 370,000 compounds, 0.14% hits; AID 652106; further: % of control where 0% means no effect; nearly all actives have a fitted effect of over 65% in size
#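 Galactose-induced alpha-syn yeast (OD600=0.02, raffinose-pregrown) + pinned cpd, 24 hr, 30 deg C; growth by BacTiter-Glo luminescence. Growth restoration scores as activation.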
# Numbers without * were called inactive; i = inactive; ? = inconclusive; . = not tested or not shown; [ ] = dose if it differs, or a comment. This is a sample that favours compounds with a hit; in the whole collection about 3.6% have one here. Unless noted, the call rests on the fitted dose curve; in most records, active means well fitted curve in the direction sought with a large enough effect; inconclusive means small, poorly fitted or top-dose-only effect, or another doubt; inactive means no such curve, though single readings can be large; an effect the other way counts as inactive or inconclusive. Potency means the concentration at half of the fitted maximal effect.
SMILES,Mm-Cpn inhibitor,TDP-43 yeast inh,Abeta rescue,FUS suppressor,ClpP mod,aSyn rescue
COc1ccccc1CNC(=O)c1cc2cc3ccc(Cl)cc3nc2o1,.,7%,i,i,-9%,.
O=C1N[C@@H](Cc2ccccc2)COC(=O)[C@H](Cc2ccc(F)cc2)CC/C=C/C[C@H]1CC(=O)N(CCO)Cc1ccccc1,-22%,29%,i,22µM*,-2%,-1%
Cc1ccc(C(=O)CC2(O)C(=O)N(CCc3ccccc3)c3ccc(Br)cc32)o1 (stereo not drawn),1%,-11%,i[9.22 µM],?,-5%,25%
CCC(C)Sc1ccc(-c2nc3cnccn3c2NC2CCCCC2)cc1 (stereo not drawn),-3%,-36%,i,?,4%,-18%
O=C(O)c1ccccc1C(=O)OC1CCCC2CCCC21 (stereo not drawn),.,22µM*,i,.,0%,18%
CC(=O)c1cccc(NC(=O)C(C)n2c(=O)cc(-c3ccccc3)c3c(C)nn(C)c32)c1 (stereo not drawn),.,0%,i,i,?,.
CCOc1ccccc1NC(=O)CSc1nccn1Cc1ccc(F)cc1,.,14%,i,i,2%,.
O=C(c1ccccc1)n1ccc(-c2cnc(-c3ccccc3)s2)n1,-5%,11%,i,i,46%,1%
Cc1ccc(-n2c(SCC(=O)Nc3ccc4c(c3)OCCO4)nc3c([nH]c4ccccc43)c2=O)cc1,.,-3%,i,i,5%,.
N#Cc1nc(-c2ccc(COc3ccc(Cl)cc3)o2)oc1N1CCC(C(N)=O)CC1,.,13%,i,i,32µM*,.
Cc1ccc(Nc2c(-c3ccc(C)cc3)nc3ccc(C)cn23)cc1,.,-12%,i,i,?,.
CCOC(=O)Cc1c(C)nc2cc(-c3ccc(Cl)cc3)[nH]n2c1=O,-3%,17%,i,i,28µM*,4%
COc1ccc2nc(C)c3cc(C)oc3c2c1,0%,-14%,i,i,-8%,-8%
COCC(=O)Nc1nc2n(n1)C(c1ccccc1)CC(c1ccc(OC)cc1)N2 (stereo not drawn),1%,-1%,i,i,25µM*,1%
Cc1cccc(Cn2cc(COC(=O)N3CCCC3)nn2)c1,.,.,.,i,.,.
COc1cc(C(=O)NCC2CCCO2)cc(Br)c1OCc1ccccc1 (stereo not drawn),0%,14µM*,i,i,1%,3%
O=c1oc2ccccc2cc1-c1cn2cc(Cc3ccc(Br)cc3)sc2n1,.,-4%,i,i,-9%,.
Cc1noc2ncnc(Sc3ccc(Cl)cc3)c12,.,6.3µM*,i,i,-2%,-4%
Cc1ccc(C(=O)NNC(=S)NC(=O)c2ccc(Cl)cc2Cl)cc1,1%,?,i,i,0%,1.1µM*
Nc1cc(-c2ccccc2)ccc1O,-4%,10%,i,i,32µM*,-1%
Cc1ccc(C(=O)NC2=NC(c3ccc(C)cc3)CC(=O)N2)cc1 (stereo not drawn),.,6%,i,i,-3%,.
O=C1CC(Sc2ncccn2)C(=O)N1c1ccccc1 (stereo not drawn),2%,-10%,i,i,0%,-3%
Cc1ccccc1C(=O)Nc1ccc2oc(-c3ccc(Cl)c(Cl)c3)nc2c1,.,22%,i,i,?,.
COc1ccc(-c2cc(C(F)(F)F)n3nc(C(=O)NCCCn4ccnc4)cc3n2)cc1,0%,15%,i,i,28µM*,4%
Fc1cccc2sc(Nc3nnc(-c4ccco4)o3)nc12,-11%,-62%,i,i,25µM*,17%
SMILES,Mm-Cpn inhibitor,TDP-43 yeast inh,Abeta rescue,FUS suppressor,ClpP mod,aSyn rescue
O=c1/c(=C/c2ccco2)sc2n1CN(c1cccc(Br)c1)CN=2,-2%,-2%,i,i,-3%,2%
COc1cc2nc(N3CCCN(C)CC3)nc(NC3CCN(C)CC3)c2cc1OC,.,.,.,.,4%,5%
O=C(Nc1cccc(-c2nnc(-c3ccco3)o2)c1)c1ccccc1,0%,-18%,i,i,.,0%
COc1cc2[nH]c(=O)n(Cc3ccc(C(=O)NCCCN4CCN(C)CC4)cc3)c(=O)c2cc1OC,0%,19%,i,i,25µM*,-2%
CCNC(=S)N(CCCN(CC)CC)Cc1cc2cc3c(cc2[nH]c1=O)OCO3,1%,13%,i,i,4%,4%
FC(F)(F)c1ccccc1C1=CC(c2ccccc2)n2ncnc2N1 (stereo not drawn),.,18µM*,i,i,4%,-1%
O=C(Cn1c(-c2cccs2)cc2ccccc21)N1CCN(c2ccc(Cl)cc2)CC1,.,9%,i,i,10µM*,.
CN=c1scc(-c2ccco2)n1/N=C/c1ccc(O)c(O)c1,-1%,28µM*,i,i,.,13%
CCN(CC)S(=O)(=O)c1ccc(C(=O)NC2CC(=O)N(c3ccc(OC)c(OC)c3)C2)cc1 (stereo not drawn),.,?,i,i,0%,.
Cc1oc(-c2ccc(C(=O)NCc3cccc(F)c3)cc2)nc1COc1ccccc1,.,?,i,i,?,.
COc1cccc(C(=O)N(Cc2ccccc2)Cc2cc3cc4c(cc3[nH]c2=O)OCCO4)c1,-4%,0%,i,i,28µM*,2%
O=[N+]([O-])c1cccc(C(=S)N2CCN(c3ccccc3)CC2)c1,2%,13µM*,i,.,-1%,10%
Cc1nn(C2CC(O)C(O)C(CO)O2)c(=O)[nH]c1=O (stereo not drawn),.,-3%,i,.,28µM*,-8%
COc1cc(OC)c(/C=C2\C(=O)Nc3ccccc32)c(OC)c1,-6%,26%,i,i,-2%,14%
CCOC(=O)CSc1nc2c(c(-c3ccc(C)o3)c1C#N)CCCC2,-8%,17%,i,i,28µM*,4%
N#Cc1nc(-c2ccco2)oc1NCc1ccc(F)cc1,-4%,23%,i,i,8.9µM*,-16%
CCOc1ccc2nc(C)cc(C(=O)O)c2c1,-1%,-9%,i,i,3.2µM*,0%
CCOC(=O)C1=C(C)NC2=C(C(=O)C(C(=O)OCC)C(c3ccco3)C2)C1c1ccccn1 (stereo not drawn),-1%,-9%,i,i,32µM*,-5%
COC(=O)c1cc2c(ccn2-c2ccc(F)cc2)n1Cc1ccc(OC(C)=O)cc1,-11%,19%,i,i,28µM*,2%
Cc1ccc(-n2c(=O)c3c(cnn3C)n(CC(=O)Nc3cccc(C)c3)c2=O)cc1,.,15%,i,i,-4%,.
